One substance from publication PMC9174471 can be followed below.

The experiment has as its target Histone H4 (UniProt P62805). The experiment in a line: cross-link between two proteins; cross-linking mass spectrometry.

On to ADP/ATP translocase 3, P12236, for which the “listed as a hit” value is on record as “yes”.
